Holding throughout (assay): yeast three-hybrid, YBZ-1, SC-Leu-His + 0.5 mM 3-AT, 4 days
What all share (conditions): tags: N-Gal4 AD-HA kept; label: inside an RPR1-promoter hybrid RNA with tandem MS2 sites; ssRNA

One assay has as its target PUM1 PUF domain R4-NYP (Homo sapiens, UniProt Q14671 828-1176, H972Y;Q975P). An outline of the steps:
(§1)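 The interaction score is the log change in how often each variant appears, from input to selection. Frequencies came from PCR-amplified, Illumina-sequenced repeat regions of Pumilio-1 PUF domain libraries grown in strain YBZ-1 (LexA–MS2 coat fusion, HIS3 reporter) alongside matching RNA elements. Input plates were SC-Leu and selection plates were SC-Leu-His + 0.5 mM 3-AT, each for four days, and the log2 calculation used a pseudocount of 1 where a variant was absent.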

The target of the next assay is PUM1 PUF domain R4-MPS (Homo sapiens, UniProt Q14671 828-1176, N971M;H972P;Q975S). The method, boiled down: as §1
For another assay, the target named is T1, PUM1 PUF domain R6-NWI (Homo sapiens, UniProt Q14671 828-1176, Y1044W;Q1047I).
T1 sequence: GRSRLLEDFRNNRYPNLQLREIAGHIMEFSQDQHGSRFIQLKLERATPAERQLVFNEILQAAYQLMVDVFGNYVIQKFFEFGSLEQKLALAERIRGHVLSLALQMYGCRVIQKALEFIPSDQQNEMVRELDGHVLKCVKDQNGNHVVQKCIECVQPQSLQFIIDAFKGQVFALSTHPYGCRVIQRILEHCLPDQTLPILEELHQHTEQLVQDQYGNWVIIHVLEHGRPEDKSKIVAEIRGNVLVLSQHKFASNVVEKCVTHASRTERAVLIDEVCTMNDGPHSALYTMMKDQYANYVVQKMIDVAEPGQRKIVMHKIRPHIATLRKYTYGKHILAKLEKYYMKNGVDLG
An outline of the steps: as §1

The next assay deals with PUM1 PUF domain R5-LLR (Homo sapiens, UniProt Q14671 828-1176, C1007L;R1008L;Q1011R). An outline of the steps:
as §1

A further assay deals with PUM1 PUF domain R3-GND (Homo sapiens, UniProt Q14671 828-1176, C935G;R936N;Q939D). The method, boiled down:
as §1

A further assay has as its target PUM1 PUF domain R5-RQP (Homo sapiens, UniProt Q14671 828-1176, C1007R;R1008Q;Q1011P). The method, boiled down:
as §1

The target in the next assay is T2, PUM1 PUF domain R6-GWK (Homo sapiens, UniProt Q14671 828-1176, N1043G;Y1044W;Q1047K).
T2 sequence: T1 sequence with N216G, I220K
An outline of the steps: as §1

For the next assay, the target named is PUM1 PUF domain R5-KSS (Homo sapiens, UniProt Q14671 828-1176, C1007K;R1008S;Q1011S). An outline of the steps: as §1
In a further assay the target is PUM1 PUF domain R3-RAM (Homo sapiens, UniProt Q14671 828-1176, C935R;R936A;Q939M). The method, boiled down:
as §1

Substitutions are numbered along the chain they refer to.

For “GGCUAGAACUAGUGGAUCCCCCGGCGCCCGGCGGCUCGAGCCCGGGUAAGUGUAUAUAGUCUGCAUGCCGCCGGGCGCCAUGCCUGCAGGUCGACUCUAGAAAACAUG”, the binding signal with PUM1 PUF domain R4-NYP is 2.54 log2 enrichment (interaction score). For the sequence “GGCUAGAACUAGUGGAUCCCCCGGCGCCCGGCGGCUCGAGCCCGGGUAAGUGUACAUAGUCUGCAUGCCGCCGGGCGCCAUGCCUGCAGGUCGACUCUAGAAAACAUG”, the binding signal in the assay with PUM1 PUF domain R4-NYP was 2.11 log2 enrichment (interaction score); with PUM1 PUF domain R4-MPS, 2.38 log2 enrichment (interaction score). Regarding “GGCUAGAACUAGUGGAUCCCCCGGCGCCCGGCGGCUCGAGCCCGGGUAAGUGAAAAUAGUCUGCAUGCCGCCGGGCGCCAUGCCUGCAGGUCGACUCUAGAAAACAUG”, the binding signal with PUM1 PUF domain R6-NWI was 3.09 log2 enrichment (interaction score). On to “GGCUAGAACUAGUGGAUCCCCCGGCGCCCGGCGGCUCGAGCCCGGGUAAGUGUUAAUAGUCUGCAUGCCGCCGGGCGCCAUGCCUGCAGGUCGACUCUAGAAAACAUG”, for which the binding signal in the assay with PUM1 PUF domain R5-LLR was 2.92 log2 enrichment (interaction score). For the sequence “GGCUAGAACUAGUGGAUCCCCCGGCGCCCGGCGGCUCGAGCCCGGGUAAGUGUAAGUAGUCUGCAUGCCGCCGGGCGCCAUGCCUGCAGGUCGACUCUAGAAAACAUG”, in the assay with PUM1 PUF domain R3-GND, the binding signal was 3.15 log2 enrichment (interaction score).

For the sequence “GGCUAGAACUAGUGGAUCCCCCGGCGCCCGGCGGCUCGAGCCCGGGUAAGUGUAAAUAGUCUGCAUGCCGCCGGGCGCCAUGCCUGCAGGUCGACUCUAGAAAACAUG”, the binding signal is 2.21 log2 enrichment (interaction score) with PUM1 PUF domain R5-RQP, 7.25 log2 enrichment (interaction score) in the assay with PUM1 PUF domain R6-GWK and 4.59 log2 enrichment (interaction score) in the assay with PUM1 PUF domain R4-MPS. Consider “GGCUAGAACUAGUGGAUCCCCCGGCGCCCGGCGGCUCGAGCCCGGGUAAGUGUCAAUAGUCUGCAUGCCGCCGGGCGCCAUGCCUGCAGGUCGACUCUAGAAAACAUG”, for which the results for the binding signal with PUM1 PUF domain R5-RQP and in the assay with PUM1 PUF domain R5-KSS were 4.91 log2 enrichment (interaction score) and 3.4 log2 enrichment (interaction score), respectively. Regarding “GGCUAGAACUAGUGGAUCCCCCGGCGCCCGGCGGCUCGAGCCCGGGUAAGUGUAAUUAGUCUGCAUGCCGCCGGGCGCCAUGCCUGCAGGUCGACUCUAGAAAACAUG”, the binding signal with PUM1 PUF domain R3-RAM was 2.45 log2 enrichment (interaction score).

The values above are taken from article PMC8384837, “Expanding the binding specificity for RNA recognition by a PUF domain”.
